Hit rate of the full screen: of about 5,500 compounds, about 2,000 (36%) were called active. Another 18% or so got no clear call; they are omitted. Rule as the data show it: active = normalized growth mostly below about 0.91 (no sharp cut-off); inconclusive = no clear call, values can overlap the other calls; inactive = mostly above about 0.92. Some of the results follow.
Assay: chemical genetic growth profiling, strain panel (AID 1159580);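 also: tested at 20 µM; growth read once vehicle control cultures reached saturation at 30 °C; 1 = growth at the plate median or of vehicle wells; lower values mean less growth of the strain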
Conditions: growth OD
[1] = S. cerevisiae deletion strains, locus YDL101C, strain DUN1, stronger effect = lower value
[2] = S. cerevisiae deletion strains, locus YHR030C, strain SLT2, stronger effect = lower value
[3] = S. cerevisiae deletion strains, locus YAL013W, strain DEP1, stronger effect = lower value
[4] = S. cerevisiae deletion strains, locus YBR229C, strain ROT2, stronger effect = lower value
[5] = S. cerevisiae deletion strains, locus YCL061C, strain MRC1, stronger effect = lower value
[6] = S. cerevisiae deletion strains, locus YDL134C, strain PPH21, stronger effect = lower value
[7] = S. cerevisiae deletion strains, locus YDR150W, strain NUM1, stronger effect = lower value
[8] = S. cerevisiae deletion strains, locus YEL061C, strain CIN8, stronger effect = lower value
[9] = S. cerevisiae deletion strains, locus YGR078C, strain PAC10, stronger effect = lower value
[10] = S. cerevisiae deletion strains, locus YHR087W, strain rtc3, stronger effect = lower value
[11] = S. cerevisiae deletion strains, locus YJR043C, strain POL32, stronger effect = lower value
[12] = S. cerevisiae deletion strains, locus YJR075W, strain HOC1, stronger effect = lower value
[13] = S. cerevisiae deletion strains, locus YLR039C, strain RIC1, stronger effect = lower value
[14] = S. cerevisiae deletion strains, locus YLR058C, strain SHM2 (second series), stronger effect = lower value
[15] = S. cerevisiae deletion strains, locus YLR085C, strain ARP6, stronger effect = lower value
[16] = S. cerevisiae deletion strains, locus YLR262C, strain YPT6, stronger effect = lower value
[17] = S. cerevisiae deletion strains, locus YML094W, strain GIM5, stronger effect = lower value
[18] = S. cerevisiae deletion strains, locus YMR219W, strain ESC1, stronger effect = lower value
[19] = S. cerevisiae deletion strains, locus YMR307W, strain GAS1, stronger effect = lower value
[20] = S. cerevisiae deletion strains, locus YNL153C, strain GIM3, stronger effect = lower value
[21] = S. cerevisiae deletion strains, locus YNL298W, strain CLA4 (second series), stronger effect = lower value
[22] = S. cerevisiae deletion strains, locus YNL322C, strain KRE1, stronger effect = lower value
[23] = S. cerevisiae deletion strains, locus YNR030W, strain Alg12, stronger effect = lower value
[24] = S. cerevisiae deletion strains, locus YPL055C, strain LGE1, stronger effect = lower value
[25] = S. cerevisiae deletion strains, locus YPL241C, strain CIN2, stronger effect = lower value
[26] = S. cerevisiae deletion strains, locus YPR135W, strain CTF4, stronger effect = lower value

Measured: normalized growth

O=C(Nc1ccc(OC(F)(F)F)cc1)OC1CN(C(c2ccccc2)c2ccccc2)C1
inactive: S. cerevisiae deletion strains, locus YAR019C, strain CDC15, stronger effect = lower value 1 | S. cerevisiae deletion strains, locus YBL105C, strain PKC1, stronger effect = lower value 0.995 | S. cerevisiae deletion strains, locus YBR135W, strain CKS1, stronger effect = lower value 0.996 | S. cerevisiae deletion strains, locus YBR136W, strain MEC1, stronger effect = lower value 0.999 | S. cerevisiae deletion strains, locus YBR160W, strain CDC28, stronger effect = lower value 0.999 | S. cerevisiae deletion strains, locus YDL017W, strain CDC7, stronger effect = lower value 0.999 | S. cerevisiae deletion strains, locus YDL028C, strain MPS1, stronger effect = lower value 1 | [1] 0.984 | S. cerevisiae deletion strains, locus YDL108W, strain KIN28, stronger effect = lower value 0.991 | S. cerevisiae deletion strains, locus YDL132W, strain cdc53, stronger effect = lower value 1 | S. cerevisiae deletion strains, locus YDL214C, strain PRR2, stronger effect = lower value 0.993 | S. cerevisiae deletion strains, locus YDR052C, strain DBF4, stronger effect = lower value 0.99 | S. cerevisiae deletion strains, locus YDR054C, strain cdc34, stronger effect = lower value 0.988 | S. cerevisiae deletion strains, locus YDR226W, strain ADK1, stronger effect = lower value 0.995 | S. cerevisiae deletion strains, locus YDR477W, strain SNF1, stronger effect = lower value 0.988 | S. cerevisiae deletion strains, locus YER123W, strain YCK3, stronger effect = lower value 0.96 | S. cerevisiae deletion strains, locus YER133W, strain GLC7, stronger effect = lower value 0.992 | S. cerevisiae deletion strains, locus YFL009W, strain cdc4, stronger effect = lower value 0.988 | S. cerevisiae deletion strains, locus YFL029C, strain CAK1, stronger effect = lower value 0.992 | S. cerevisiae deletion strains, locus YFR003C, strain YPI1, stronger effect = lower value 0.998 | S. cerevisiae deletion strains, locus YFR019W, strain FAB1, stronger effect = lower value 0.983 | S. cerevisiae deletion strains, locus YFR028C, strain CDC14, stronger effect = lower value 1.01 | S. cerevisiae deletion strains, locus YGR040W, strain KSS1, stronger effect = lower value 0.987 | S. cerevisiae deletion strains, locus YGR052W, strain FMP48, stronger effect = lower value 1.1 | S. cerevisiae deletion strains, locus YGR092W, strain DBF2, stronger effect = lower value 0.961 | [2] 0.9 | S. cerevisiae deletion strains, locus YHR079C, strain IRE1, stronger effect = lower value 1.02 | S. cerevisiae deletion strains, locus YHR082C, strain KSP1, stronger effect = lower value 1.06 | S. cerevisiae deletion strains, locus YHR205W, strain SCH9, stronger effect = lower value 0.981 | S. cerevisiae deletion strains, locus YIL147C, strain SLN1, stronger effect = lower value 1 | S. cerevisiae deletion strains, locus YJL095W, strain BCK1, stronger effect = lower value 0.96 | S. cerevisiae deletion strains, locus YJL128C, strain PBS2, stronger effect = lower value 0.993 | S. cerevisiae deletion strains, locus YJL157C, strain FAR1, stronger effect = lower value 0.986 | S. cerevisiae deletion strains, locus YJR016C, strain ILV3, stronger effect = lower value 1.01 | S. cerevisiae deletion strains, locus YJR066W, strain TOR1 (second series), stronger effect = lower value 0.981 | S. cerevisiae deletion strains, locus YJR066W, strain TOR1, stronger effect = lower value 0.98 | S. cerevisiae deletion strains, locus YKL048C, strain ELM1, stronger effect = lower value 0.961 | S. cerevisiae deletion strains, locus YKL067W, strain YNK1, stronger effect = lower value 0.969 | S. cerevisiae deletion strains, locus YKL101W, strain HSL1, stronger effect = lower value 0.982 | S. cerevisiae deletion strains, locus YKL193C, strain SDS22, stronger effect = lower value 1.01 | S. cerevisiae deletion strains, locus YKL203C, strain TOR2, stronger effect = lower value 1.02 | S. cerevisiae deletion strains, locus YLR113W, strain HOG1, stronger effect = lower value 0.943 | S. cerevisiae deletion strains, locus YLR133W, strain CKI1, stronger effect = lower value 0.972 | S. cerevisiae deletion strains, locus YLR403W, strain SFP1, stronger effect = lower value 0.973 | S. cerevisiae deletion strains, locus YML070W, strain DAK1, stronger effect = lower value 0.966 | S. cerevisiae deletion strains, locus YMR001C, strain CDC5, stronger effect = lower value 1 | S. cerevisiae deletion strains, locus YMR205C, strain PFK2 (second series), stronger effect = lower value 0.967 | S. cerevisiae deletion strains, locus YMR277W, strain FCP1, stronger effect = lower value 1.01 | S. cerevisiae deletion strains, locus YNL006W, strain LST8, stronger effect = lower value 0.994 | S. cerevisiae deletion strains, locus YNL020C, strain ARK1, stronger effect = lower value 0.969 | S. cerevisiae deletion strains, locus YNL161W, strain CBK1, stronger effect = lower value 1 | S. cerevisiae deletion strains, locus YNL183C, strain NPR1, stronger effect = lower value 0.969 | S. cerevisiae deletion strains, locus YNL207W, strain RIO2, stronger effect = lower value 0.985 | S. cerevisiae deletion strains, locus YNL222W, strain SSU72, stronger effect = lower value 1 | S. cerevisiae deletion strains, locus YNL307C, strain MCK1 (second series), stronger effect = lower value 1 | S. cerevisiae deletion strains, locus YOL078W, strain AVO1, stronger effect = lower value 1 | S. cerevisiae deletion strains, locus YOL136C, strain PFK27, stronger effect = lower value 0.986 | S. cerevisiae deletion strains, locus YOR061W, strain CKA2, stronger effect = lower value 0.987 | S. cerevisiae deletion strains, locus YOR119C, strain RIO1, stronger effect = lower value 1.06 | S. cerevisiae deletion strains, locus YOR231W, strain MKK1, stronger effect = lower value 1.01 | S. cerevisiae deletion strains, locus YOR329C, strain SCD5, stronger effect = lower value 0.999 | S. cerevisiae deletion strains, locus YPL031C, strain PHO85, stronger effect = lower value 0.99 | S. cerevisiae deletion strains, locus YPL153C, strain RAD53, stronger effect = lower value 0.961 | S. cerevisiae deletion strains, locus YPL204W, strain HRR25, stronger effect = lower value 0.96 | S. cerevisiae deletion strains, locus YPL209C, strain IPL1, stronger effect = lower value 0.984 | S. cerevisiae deletion strains, locus YPL256C, strain CLN2, stronger effect = lower value 1 | S. cerevisiae deletion strains, locus YPR025C, strain CCL1, stronger effect = lower value 1 | S. cerevisiae deletion strains, locus YPR106W, strain ISR1, stronger effect = lower value 0.991 | S. cerevisiae deletion strains, locus YPR111W, strain DBF20, stronger effect = lower value 0.977 | S. cerevisiae deletion strains, strain NNK1, stronger effect = lower value 0.981 | S. cerevisiae deletion strains, strain TSCII, stronger effect = lower value 1.01

O=[N+]([O-])c1ccc(N2CCCN(C(=S)Nc3ccc(Cl)cc3Cl)CC2)nc1
inactive: [3] 0.966 | [4] 0.96 | [5] 0.956 | [1] 0.942 | [6] 0.979 | [7] 0.886 | [8] 0.912 | [9] 0.961 | S. cerevisiae deletion strains, locus YGR229C, strain SMI1, stronger effect = lower value 0.989 | [11] 0.984 | [12] 0.937 | [14] 0.96 | [17] 0.932 | [18] 0.982 | [20] 0.98 | [22] 0.98 | S. cerevisiae deletion strains, locus YOL006C, strain TOP1, stronger effect = lower value 0.831 | [24] 0.928 | [25] 0.866
active: [2] 0.422 | [10] 0.906 | [13] 0.628 | [15] 0.543 | [16] 0.686 | [19] 0.433 | [21] 0.831 | [23] 0.8 | [26] 0.337

CSC(=NC#N)N1CCN(c2ccc([N+](=O)[O-])cn2)CC1
inactive: [3] 0.997 | [4] 1.01 | [5] 1 | [1] 1.02 | [6] 0.987 | [7] 1.07 | [8] 0.957 | [9] 0.996 | [2] 0.958 | [10] 0.991 | S. cerevisiae deletion strains, locus YJL187C, strain SWE1, stronger effect = lower value 0.993 | [11] 1.01 | [12] 1.01 | [13] 0.986 | [14] 0.989 | [15] 0.933 | [16] 0.978 | [17] 0.966 | [18] 0.996 | S. cerevisiae deletion strains, locus YMR263W, strain SAP30, stronger effect = lower value 1.01 | [19] 1.1 | [20] 1 | [21] 0.978 | [22] 0.99 | [23] 0.954 | [24] 1.08 | [25] 0.99 | [26] 1.09 | S. cerevisiae strains, strain wild type, stronger effect = lower value 0.983
